This is part of a sample that, as a whole, favours compounds with a hit. Of some 83,000 tested, about 20% had one in any assay.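 Testing used 96-well plates and a 48-hour single-concentration exposure. Example: -40 means 40% of the starting cells died.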 Unmarked numbers belong to inactive results. The source made the active and inactive calls. Rule for the calls: active = growth percent below 10; inactive = the rest.
tested on: HL-60(TB) leukemia; assay: NCI-60 one-dose screen, 48 h (100 = growth as untreated, 0 = no growth, -100 = all killed); conditions: 10 µM unless noted

SMILES | growth
CC(C)(C)[Si](C)(C)OC1[C@@H](COC(=O)NC(=O)CCl)O[C@@H](n2cnc3c(N)ncnc32)[C@H]1O[Si](C)(C)C(C)(C)C (stereo not given in full) | -48.3% (active)
CCOc1c(Br)cc(C2C(C(=O)OC)=CN(C)C=C2C(=O)OC)cc1OC | 35.5%
Cn1cc(-c2ccc3cc(-c4ccc(CC(=O)Nc5cc(C(C)(C)C)on5)cc4)cnc3c2)cn1 | -14.3% (active)
Cc1ccc(-n2nc(C(C)(C)C)cc2NC(=O)NCc2cc(F)ccc2Oc2ccc3c(cnn3CCO)c2)cc1 | -1.84% (active)
COc1cc(-c2nc3sccn3c2-c2ccnc(NCCNS(=O)(=O)c3ccc(F)cc3)n2)ccc1F | -17.4% (active)
Nc1nonc1-n1nncc1-c1cccnc1 | 134%
COc1c2ccccc2c(OC)c2[nH]c(=O)ccc12 | 71.5%
N#Cc1c(N)nc2c(c(-c3ccc(Cl)cc3)nn2-c2ccccc2)c1C#N | 98.9% [100 µM]
COc1ccc(/C=C/C(=O)/C=C/c2cc3ccccc3[nH]c2=O)cc1 | 62.9%
O=C(N/N=C/[C@H](O)[C@H](O)[C@H](O)CO)c1ccc(NC(=O)c2cccnc2)cc1 | 100%
C[C@H]1[C@H](C)CC[C@]2(C(=O)NCC#CCN3CCN(C)CC3)CC[C@]3(C)C(=CC[C@@H]4[C@@]5(C)Cc6c([nH]c7ccccc67)C(C)(C)[C@@H]5CC[C@]43C)[C@H]12 | 63.9%
Cc1cc(Nc2cccc(F)c2)nc(NCc2ccccc2)n1 | 24.1%
O=C1c2c(c3c4ccccc4[nH]c3c3ccc4ccccc4c23)C(=O)N1CCN1CCOCC1 | 53.6%
CC1=C2[C@@H](CC1)[C@]1(C)O[C@@](C3CCCCC3)(C[C@H]1OC(=O)CO)[C@H]2OC(=O)/C=C/c1ccccc1 | 82.5%
CCCCCCCCCCCCCCCCNc1ccccc1 | 8.47% (active)
N=C1N=C(N)CS1 | 112%
O=C(CCc1nnc(-c2c(Cl)cccc2Cl)o1)c1nc2ccccc2[nH]1 | -33.8% (active)
CC(=O)Oc1ccc(Nc2c3ccccc3nc3ccccc23)cc1 | -5.02% (active)
O=C(Nc1ccc(-n2cc(-c3ccncc3)c(-c3ccc(O)c(Cl)c3)n2)cc1)c1ccc(Cl)c(Cl)c1 | 14.7%
COc1ccc(/C=N/NC(=O)c2ccc(S(C)(=O)=O)cc2)cc1OC | 54.1%

SMILES | growth
Cc1[nH]c(-c2nc3ccccc3[nH]2)c(C)c1C(=O)N1CCOCC1 | 111%
O=CN1N=C(c2cccc(Nc3ccnc4cc(Cl)ccc34)c2)CC1c1ccc(Cl)cc1 (stereo not given) | -4.94% (active)
Brc1ccc(Nc2csc(-c3ccccn3)n2)cc1 | 99.6%
N#Cc1ccccc1C#Cc1ccccc1C#Cc1ccc(OCCCCCCOc2ccc(C#Cc3ccccc3C#Cc3ccccc3C#N)cc2)cc1 | 99.7%
COc1ccc(C2CC(c3ccc4ccccc4c3)=NN2c2nc(O)c(C3=c4cc(Cl)ccc4=NC3=O)s2)cc1 (stereo not given) | -6.68% (active)
Cc1ccc(-c2nc(N3CCNCC3)c3oc(-c4ccc(C)cc4)nc3n2)cc1 | -69.3% (active)
COc1ccc2c(c1)cn1c3ccc(O)cc3[nH]c(=O)c21 | -21.7% (active)
O=[N+]([O-])c1ccc(N=Nc2c(Cl)cc(O)cc2Cl)cc1 | -31.9% (active)
Cc1ccc2c(c1)C(C)Cc1c(ncnc1-n1cnc3ccccc31)N2C (stereo not given) | -19.1% (active)
O=Nc1ccc(O)c2ccccc12 | -3.12% (active)
O=C(CCl)Nc1cc(O)c2c(c1)C(=O)c1cccc(O)c1C2=O | -44.4% (active)
CCN(CC)CCOc1cccc2c1C(=O)c1ccccc1C2=O | 93.3%
COc1nc2c(c(=O)n1C)N=C1c3ccccc3C(=O)C1C(c1ccccc1)N2 (stereo not given) | 112%
NC(=NCc1ccccc1)C(N=Nc1ccccc1)C(=O)NCc1ccccc1 (stereo not given) | 72%
Cn1c2ccccc2c2c3c(c4c5ccccc5n(C)c4c21)C(=O)OC3 | 98.5%
COC(=O)[C@@H](NC(=O)NC(=O)NC(=O)CI)C(C)C | 77.9%
O=C(N/N=C(\CS(=O)(=O)c1ccccc1)c1cc2ccccc2oc1=O)c1ccccc1 | 105%
CN1C(=O)C2(SCC(C(=O)NCC(=O)OC(C)(C)C)N2C(=O)C2CCCCC2)c2ccccc21 (stereo not given) | 93.7%
CCCCCOC(=O)Nc1nc(=O)n(C2O[C@H](C)[C@@H](O)[C@H]2O)cc1F (stereo not given in full) | 92.8%
CS(=O)(=O)Nc1cc(-c2ccc3ncnc(Nc4ccc(OCc5ccccn5)c(Cl)c4)c3c2)cnc1Cl | 4.82% (active)
